mHTT CaM bind – mutant huntingtin-calmodulin interaction inhibitors – biochemical, AlphaScreen, primary screen. P42858. AlphaScreen His-mHTT/GST-CaM binding, luminescence. inhibition, % at 15 µM. hit rate 3.6% among 190,000;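 further: 0% = both proteins with DMSO and 100% = one protein alone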
Pf apPOL block – Pf-apPOL inhibitors, biochemical, fluorescence | Plasmodium falciparum apicoplast DNA polymerase (apPOL) | inhibition, % at 10 µM | AID 1794808, 2022 | Recombinant Pf-apPOL, molecular beacon fluorescence, 1.5 h | hit rate 0.25% among 210,000
The depositor's hits bear a star; x = no result given; + = active, no number. Sampled rows, rich in hits. Any-hit rate of the full collection: about 3.6%. No stated cut-off is given here; in the data, active means inhibition above about 50%; inactive means the rest.

SMILES	mHTT CaM bind	Pf apPOL block
Cc1nc2ccccc2n1CC(O)COc1ccc(C(=O)c2ccccc2)cc1 (centres undefined)	8	-14
O=C(O)c1ccc(-n2c(/C=C/c3ccc([N+](=O)[O-])cc3)nc3ccccc3c2=O)cc1	-6	-5
Cc1cccc(CNC(=O)c2nn(C)c3c2CN(C(=O)c2ccccc2F)CC3)c1	43	-7
CN(C)CCNC(=O)c1ccc(S(=O)(=O)N(C)C)cc1	-2	-6
CCCOC(=O)c1cc2cc(Br)cc(OC)c2oc1=O	-6	0
COc1ccc2[nH]cc(CCNC(=O)C3CCc4nc(N5CCCC5)ncc4C3)c2c1 (centres undefined)	23	-8
CC(=O)c1ccc(NC(=O)CN(C)S(=O)(=O)c2ccc3[nH]c4c(c3c2)CCCC4)cc1	41	-2
N#C/C(=C\c1ccc(O)c(Br)c1)c1nc(-c2cccc([N+](=O)[O-])c2)cs1	7	-1
N/C(=N\OS(=O)(=O)c1ccc(Cl)cc1)c1ccccn1	+	4
Cc1cccc(C)c1NC1=NC(=S)N(c2cccc(O)c2)C12CCC(C(C)(C)C)CC2 (centres undefined)	56*	-117
Cc1ccc(C(=O)N2CCC(c3nc(CCNC(=O)C4CC4)cs3)CC2)cc1	22	2
O=C(Nc1cccc(F)c1)c1cc(S(=O)(=O)NCc2ccccc2Cl)ccc1F	1	-6
CCOc1ccc(C(=O)Nc2ccc(-n3nncc3-c3ccccc3)cc2)cc1OCC	20	-3
CCN(C)c1ccc(/C=C2/C(=O)N(c3ccc(Cl)cc3)N=C2C)cc1	70*	0
COc1ccc(N=Cc2[nH]c3ccc(Br)c(Cl)c3c2O)cc1	19	-11
Cc1ccc2nc(-c3ccc(NC(=O)Cn4cnc(C)cc4=O)cc3)sc2c1	-10	-1
O=C(Cc1ccccc1)Nc1ccc(-c2nnc(-c3ccccc3)o2)cc1	-3	2
COc1cc(C=C2SC(=S)N(c3ccc(O)c(C(=O)O)c3)C2=O)cc(OC)c1OC	66*	-28
Cc1cc(C)c(O)c(N=Cc2ccc([N+](=O)[O-])cc2)c1	28	-5
Cn1cc2c3c(cccc31)CN(C(=O)Cc1ccc(Cl)cc1)CC2	27	-1
CC(=O)c1cccc(NS(=O)(=O)c2ccc(F)cc2)c1	4	-6
Oc1c(Cl)cc(Br)cc1C=Nc1ccc2ncccc2c1	82*	0
Cc1ccc(NCN2C(=O)C3C4C=CC(C4)C3C2=O)cc1C (centres undefined)	8	-4
c1csc(C2Nc3cccc4cccc(c34)N2)c1	50*	x
CN(C)CCCNCc1ccc2c(c1)OCO2	-2	0
SMILES	mHTT CaM bind	Pf apPOL block
Cc1ccccc1NC(=O)C1CC(=O)N(CCc2c[nH]c3ccc(Cl)cc23)C1 (centres undefined)	56*	-2
Cc1nc(SCc2ccccc2)[nH]c(=O)c1CC(=O)O	-7	-16
O=C1C(c2sc3ccccc3c2O)=Nc2ccccc21	29	6
Cc1ccc2[nH]cc(CCN3CC(C(=O)Nc4cccc(Cl)c4)CC3=O)c2c1 (centres undefined)	47	-2
O=C(Nc1cnc(-c2cccc(Cl)c2)nc1)C1CCCC1	-13	-1
COCCn1c(=N)c(C(=O)NC2CCCC2)cc2c(=O)n3ccccc3nc21	2	-1
CC(C)C(=O)NCCc1csc(C2CCCN(C(=O)Cc3cccc(Cl)c3)C2)n1 (centres undefined)	11	5
COC(=O)c1c[nH]c2ccccc12	x	3
N#CC1=C(N)OC2=C(C(=O)CCC2)C1c1cc2c(cc1[N+](=O)[O-])OCO2 (centres undefined)	90*	0
CCC(=O)NC(c1ccc(OC)c(OC)c1)c1cc(Cl)c2cccnc2c1O (centres undefined)	100*	-6
CC(C)CC(=O)Nc1cnc(-c2ccccc2)nc1	3	-4
C=C(C)C1CC=C(CNc2ccc(OC)c(OC)c2)CC1 (centres undefined)	86*	-6
Cc1ccc(C2=NN(C(=O)CCC(=O)O)C(c3ccc(Br)cc3)C2)cc1 (centres undefined)	11	72*
Cc1cccc(N2CC(C(=O)NCc3ccccn3)CC2=O)c1 (centres undefined)	61*	-14
CC1=NN(C(=O)COc2cc(C)c(Cl)c(C)c2)C(O)(C(F)(F)F)C1 (centres undefined)	12	-3
O=C(Nc1ccc2c(c1)N(C(=O)C1CC1)CCC2)C(=O)Nc1cc(F)ccc1F	-9	-6
COc1ccc(C2C=C(c3cccc(Br)c3)Nc3nnnn32)cc1OC (centres undefined)	65*	4
Cc1ccc(C2=NC(=O)/C(=C\c3cc(O)c(O)c(Br)c3)S2)cc1	95*	10
O=C(Nc1c2c(nn1-c1ccc(Cl)cc1)CSC2)c1cc(Cl)ccc1[N+](=O)[O-]	10	-5
